# RORgamma inh – inhibitors of mouse ROR gamma transcriptional activity; P51450; Drosophila S2 Gal4-RORgamma UAS-luciferase reporter, 20 h; Potency, µM (doses to about 53.6 µM), for inactives: top-dose activity change, negative = inhibition, hits mostly inhibitors; hit rate 5.4% among 310,000; note: potency is the fitted concentration of half-maximal effect; nearly all actives have a fitted effect of over 60% in size
# Target sequence (P51450 whole entry, looked up, the tested form may be a part): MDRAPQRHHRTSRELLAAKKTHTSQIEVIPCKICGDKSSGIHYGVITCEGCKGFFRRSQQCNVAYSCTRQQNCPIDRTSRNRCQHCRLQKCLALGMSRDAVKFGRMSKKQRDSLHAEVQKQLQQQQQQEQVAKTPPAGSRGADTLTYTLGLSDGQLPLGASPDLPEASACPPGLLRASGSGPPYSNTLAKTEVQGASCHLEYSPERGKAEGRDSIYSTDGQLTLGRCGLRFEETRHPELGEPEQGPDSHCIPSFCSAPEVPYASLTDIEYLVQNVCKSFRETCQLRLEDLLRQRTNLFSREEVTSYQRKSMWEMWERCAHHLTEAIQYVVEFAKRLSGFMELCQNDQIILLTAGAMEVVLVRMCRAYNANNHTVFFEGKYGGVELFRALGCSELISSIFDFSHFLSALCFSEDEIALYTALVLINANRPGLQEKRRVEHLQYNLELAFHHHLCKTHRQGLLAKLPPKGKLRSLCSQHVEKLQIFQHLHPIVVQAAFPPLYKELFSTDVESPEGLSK
#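 Read-out: Photinus luciferase luminescence; inhibitors lower reporter signal. Insect Schneider cells with Gal4-ROR gamma fusion under metallothionein promoter, UAS reporter; 700 uM final copper sulfate induction, 20 hr, ambient temperature.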
# IL1B secr inh – blocks inflammasome-driven IL-1 beta release; THP-1 LPS/ATP IL-1B secretion, AlphaLISA, 16 h; stronger effect = lower value; activity change, % at 57.5 µM; hit rate 4.7% among 360,000; AID 743279; in the data active = activity change below about -50%; inconclusive = mostly about -30% to -49%
#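 THP-1 cells pretreated 1 hr with compounds (up to 57.5 uM final), then stimulated with LPS (250 ng/mL final) plus ATP (1.25 mM final); secreted IL-1B measured by AlphaLISA after 16 hr, decreased signal indicating inhibition.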
# TDP1 cell noCPT – qHTS for Inhibitors of human tyrosyl-DNA phosphodiesterase 1 (TDP1): qHTS in cells in absence of CPT. DT40 Tdp1-/- hTDP1 cells, no CPT, ATP luminescence, 48 h. Potency, µM (titrated, usually from 46.2 µM), for inactives: at the highest dose activity change, negative = growth inhibition, usual class: inhibitors. hit rate 15% among 420,000. AID 686978, 2013; note: potency is the fitted concentration of half-maximal effect; nearly all actives have a fitted effect of over 55% in size
#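 Seeded 400 DT40-hTDP1 cells/well (vehicle DMSO, no 20 nM CPT); pinned compounds; ≥48 hr at 37 °C; CellTiter-Glo luminescence as viability measure.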
# DT40 TDP1 CPT – DT40-hTDP1 cell growth loss with CPT. chicken DT40 Tdp1-/-;hTDP1 cells + 20 nM CPT, ATP luminescence, 48 h. hit rate 12% among 420,000. Potency, µM (doses to about 46.2 µM), for inactives: at the top dose activity change, negative = growth inhibition, actives largely listed as inhibitors; note: potency is the fitted concentration of half-maximal effect; nearly all actives have a fitted effect of over 55% in size
#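 Cell growth measured by CellTiter-Glo luminescence after a minimum 48 h, 37 C compound exposure with 20 nM CPT in Tdp1-knockout DT40 cells stably expressing hTDP1, seeded 400/well; qHTS titration format.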
# LDHA inh – LDHA (human) enzyme inhibition; P00338; purified LDHA, NADH/diaphorase-resazurin fluorescence; stronger effect = lower value; activity change, % (values are at about 110 or 230 µM); hit rate 0.15% among 480,000; in the data active = activity change below about -30%; inconclusive = mostly about -25% to -30%;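 note: plate controls were DMSO wells for no effect and wells without enzyme for full effect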
#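 Enzyme activity of human lactate dehydrogenase 5 (2 nM; 0.06 mM NADH, 0.2 mM pyruvate, 5 min, RT) is measured via a resazurin/diaphorase fluorescence readout of residual NADH.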
# VP16 counter – inhibits Gal4-VP16 luciferase reporter, ROR gamma counter-screen; hit rate 3.5% among 310,000; Potency, µM (doses to about 53.6 µM), for the others: at the top dose activity, negative = inhibition, actives largely listed as inhibitors; Drosophila S2 Gal4-VP16 UAS-luciferase, luminescence, 20 h; AID 2546;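 note: Gal4-VP16 expression switched on by copper sulfate through the metallothionein promoter; potency is the fitted concentration of half-maximal effect; nearly all actives have a fitted effect of over 50% in size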
# Numbers without * were called inactive; u = inconclusive; x = no result given; [ ] = remark or other dose. An excerpt weighted towards active compounds, which were near 18% of everything screened. Unless noted, calls come from the whole dose curve; as a rule, active = well fitted curve in the direction sought with a large enough effect; inconclusive = small, poorly fitted or top-dose-only effect, or another doubt; inactive = no such curve, though single readings can be large; an effect the other way counts as inactive or inconclusive. Unless noted, % is set by controls: 0 for no effect and ±100 for the full control effect.
SMILES,RORgamma inh,IL1B secr inh,TDP1 cell noCPT,DT40 TDP1 CPT,LDHA inh,VP16 counter
O=C(Nc1ccc(Br)cc1)c1ccc(Cl)c(S(=O)(=O)N2CCCCCC2)c1,x,x,16µM*,u,-5,x
Cc1ccc(C(=O)Nc2nc3ccccc3[nH]2)cc1,2.5µM*,32,18µM*,u,-3,3.5µM*
O=[N+]([O-])/C=C/c1ccc(Cl)cc1,x,x,x,x,-4,x
O=C(Oc1ccccc1)N1CCC[C@@]2(CCN(Cc3cc(C(F)(F)F)cc(C(F)(F)F)c3)C2)C1,20%,x,u,u,x,1%
C#CCCC[C@@H]1OC(=O)CNC(=O)C([C@@H](C)CC)NC(=O)[C@@H]2CCCN2C(=O)C([C@@H](C)CC)OC(=O)[C@H](Cc2ccccc2)N(C)C(=O)[C@H](C(C)C)NC(=O)C1(C)C (stereo partly specified),x,-14,21µM*,13µM*,1,x
OC(c1ccc(F)cc1)(c1ccc(F)cc1)[C@@H]1CCCN1,-1%,-27,16µM*,u,-6,-3%
COc1cc2nc(N3CCCN(C)CC3)nc(N(C)C3CCN(C)CC3)c2cc1OC,x,x,6.3µM*,6.3µM*,2,x
COC(=O)C1=C(c2cccc(OCc3ccccc3)c2)C[C@@H]2CC[C@H]1N2C(=O)NCCCOC(C)C,x,u,18µM*,21µM*,-1,x
C[C@@H]1CN([C@H](C)CO)C(=O)CCCn2nncc2CO[C@H]1CN(C)C(=O)Oc1ccc2ccccc2c1,x,-5,-12%,-1%,1,x
COc1ccc(C[C@H]2c3cc(OC)c(OC)cc3CCN2C)cc1OC,-25%[16.9 µM],x,x,x,x,-4%[17 µM]
Cc1nn(C)cc1/C=C1/CC2C3CC=C4CC(O)CCC4(C)C3CCC2(C)C1=O (stereo unspecified),x,31,u,1%,-3,x
C[C@@H]1CCCCO[C@@H](CN(C)S(=O)(=O)c2ccc(F)cc2)[C@@H](C)CN([C@H](C)CO)C(=O)c2cc(N(C)C)ccc2O1,x,-17,21µM*,u,3,x
C[C@H]1COC(=O)[C@@H](Cc2ccc(F)cc2)CC/C=C/C[C@@H](CC(=O)N(CCO)Cc2ccccc2)C(=O)N1,x,4,23µM*,13µM*,-7,x
Cc1c(C(=O)NCCC2=CCCCC2)oc2ccc(S(=O)(=O)N3CCC4(CC3)OCCO4)cc12,-2%,-66*,23µM*,18µM*,1,-1%
FC(Cl)(Cl)Cl,7%,x,x,x,x,-2%
CCOC(=O)c1ccc(N=C(c2ccccc2)c2c(O)n(C)c(=O)n(C)c2=O)cc1,12%,x,7.3µM*,2.9µM*,0,5%
CN1C2CC(=O)CC1C(O)C2 (stereo unspecified),-5%,x,x,x,x,-5%
c1ccc2cc(CNCCc3c[nH]c4ccccc34)ccc2c1,x,x,x,x,1,x
COc1ccccc1OCCCn1cc(C=O)c2ccccc21,u,u,21µM*,u,-3,0.002µM*
COC(=O)C1=C(c2ccc(Cl)c(C(F)(F)F)c2)C[C@@H]2CC[C@H]1N2C(=O)NCCCOC(C)C,x,-13,13µM*,26µM*,-1,x
Cc1nc2ccccc2c(=O)n1-c1ccc(-c2ccccc2)cc1,24%,5,u,u,-1,2%
O[C@@H](Cc1ccncc1)C(Cl)(Cl)Cl,25%,x,-24%,-4%,x,-4%
Cc1ccc(S(=O)(=O)N(C)C[C@H]2Oc3cc(Br)ccc3S(=O)(=O)N([C@H](C)CO)C[C@H]2C)cc1,x,-28,29µM*,u,1,x
C[C@H](CO)N1C[C@H](C)[C@H](CN(C)C(=O)Nc2cccc3ccccc23)Oc2c(NC(=O)c3ccc(-c4nccs4)cc3)cccc2C1=O,x,-7,u,u,2,x
O=C1NCN(c2ccccc2)C12CCN(C(CCc1ccccc1)c1nnnn1C1CCCC1)CC2 (stereo unspecified),x,u,u,u,-4,x
